Bioassay records deposited in PubChem by National Center for Advancing Translational Sciences (NCATS).
Only some compounds are listed: those with a hit (about 0.5% of all), similar ones and a draw of the others.
EPAC1 antag: EPAC1 (human) antagonism; EPAC1 GEF assay, Rap1b-BODIPY-GDP exchange fluorescence; Potency, µM (doses to about 115 µM), usual class: inhibitors; actives 0.14% (n = 360,000); AID 720709; also: nearly all actives have a fitted effect of over 50% in size
EPAC1 agonist: activates human EPAC1 exchange factor. EPAC1 agonist qHTS, biochemical assay; response scale: 100% = response to 6.5 mM cAMP. actives 0.073% (n = 360,000). Potency, µM (doses to about 154 µM), most hits filed as activators; also: nearly all actives have a fitted effect of over 60% in size
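Compounds were pinned as a concentration titration into mixtures of EPAC1 (100 nM), BODIPY-GDP-loaded Rap1B (250 nM) and GDP (50 uM). After 5 min at room temperature, fluorescence was followed for 30 min; activity was scaled to 6.5 mM cAMP.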
TSHR antag: antagonists of human thyroid stimulating hormone receptor; TSHR-expressing cells, TSH-stimulated cAMP HTRF, 2 h; hits give low values; P16473; activity change, negative = inhibition, % at 11.5 µM; actives 0.2% (n = 330,000);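 active = activity change below a set negative limit, meaning inhibition stronger than a set level, cut at about -70% in these data; inconclusive = activity change between two set negative limits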
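TSHR-expressing cells, 200/well, pre-treated with compound, then stimulated with EC80 TSH (4nM final) for 2 hours at 37 deg C. cAMP measured by competitive HTRF: anti-cAMP cryptate antibody in lysis buffer plus cAMP-d2, read after 30 minutes at room temperature.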
PTHR1 agonist: agonists of human PTHR1 parathyroid hormone receptor; HEK293 GP2 PTHR1 cells, GloSensor cAMP luminescence, 1 h; Potency, µM (doses to about 115 µM), actives largely listed as activators; actives 0.075% (n = 410,000); also: nearly all actives have a fitted effect of over 55% in size
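HEK-293-derived GP2 cells expressing PTHR1 and a GloSensor cAMP reporter, 3,000/well, plated overnight, given luciferin plus IBMX (each 0.5 mM as added) for 1 h at 37 °C, then compound for 1 h at 37 °C. Luminescence was read after 15 min at room temperature.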
EPAC2 ag: EPAC2 (human) agonism. Q8WZA2. EPAC2 activation, biochemical qHTS; response scale: 100% = 6.5 mM cAMP response. Potency, µM (titrated, usually from 154 µM), hits mostly activators. actives 0.079% (n = 360,000). AID 720711; also: nearly all actives have a fitted effect of over 50% in size
Target sequence (Q8WZA2 whole entry, looked up): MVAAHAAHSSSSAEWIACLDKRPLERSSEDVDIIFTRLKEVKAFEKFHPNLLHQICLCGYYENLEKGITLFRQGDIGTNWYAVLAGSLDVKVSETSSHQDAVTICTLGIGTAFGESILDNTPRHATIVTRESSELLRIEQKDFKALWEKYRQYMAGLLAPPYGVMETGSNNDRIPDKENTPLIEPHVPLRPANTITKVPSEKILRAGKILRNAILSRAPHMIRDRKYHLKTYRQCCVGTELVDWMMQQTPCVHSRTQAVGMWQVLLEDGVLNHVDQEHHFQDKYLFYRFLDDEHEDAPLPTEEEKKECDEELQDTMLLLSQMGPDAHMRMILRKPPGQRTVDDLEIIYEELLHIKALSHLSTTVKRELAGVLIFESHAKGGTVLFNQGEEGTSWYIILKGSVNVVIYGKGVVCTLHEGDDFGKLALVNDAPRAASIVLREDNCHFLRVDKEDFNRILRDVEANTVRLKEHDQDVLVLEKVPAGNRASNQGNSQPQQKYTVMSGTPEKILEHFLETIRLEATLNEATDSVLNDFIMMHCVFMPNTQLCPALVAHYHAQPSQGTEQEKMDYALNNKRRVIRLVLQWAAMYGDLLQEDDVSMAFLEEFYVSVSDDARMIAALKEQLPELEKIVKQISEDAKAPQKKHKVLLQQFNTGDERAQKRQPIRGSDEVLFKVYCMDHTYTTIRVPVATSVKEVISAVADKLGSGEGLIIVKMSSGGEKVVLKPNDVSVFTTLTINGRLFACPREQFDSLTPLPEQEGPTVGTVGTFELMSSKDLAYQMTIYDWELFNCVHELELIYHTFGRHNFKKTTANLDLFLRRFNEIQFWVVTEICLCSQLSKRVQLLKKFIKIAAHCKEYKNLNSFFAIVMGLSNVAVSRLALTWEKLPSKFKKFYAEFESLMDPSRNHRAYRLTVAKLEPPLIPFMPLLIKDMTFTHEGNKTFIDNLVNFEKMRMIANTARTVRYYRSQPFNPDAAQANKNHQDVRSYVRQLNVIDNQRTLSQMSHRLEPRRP
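Each well held 100 nM EPAC2, 250 nM RAP1B-BODIPY-GDP and 50 uM GDP. Fluorescence, read at 5-min intervals to 30 min, was referenced to a 6.5 mM cAMP positive control.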
EPAC2 antagonist: EPAC2 (human) antagonism | EPAC2 GEF exchange of Rap1B-BODIPY-GDP, fluorescence | Potency, µM (highest dose often 114 µM), usual class: inhibitors | actives 0.18% (n = 360,000); also: nearly all actives have a fitted effect of over 45% in size
Hits are given with their value; n = inactive; u = inconclusive; x = no result shown. Unless noted, calls follow the shape of the dose curve; as a rule, active = well fitted curve in the direction sought with a large enough effect; inconclusive = small, poorly fitted or top-dose-only effect, or another doubt; inactive = no such curve, though single readings can be large; an effect the other way counts as inactive or inconclusive.

SMILES	EPAC1 antag	EPAC1 agonist	TSHR antag	PTHR1 agonist	EPAC2 ag	EPAC2 antagonist
CCOC(=O)c1cccc(NC(=O)c2oc3c(c2C)-c2nn(CC)cc2CC3)c1	x	x	x	n	x	x
C(=N\Nc1nc2ccccc2[nH]1)/c1ccncc1	n	n	-87.8	n	n	n
O=[N+]([O-])c1c(Nc2cccc(O)c2)cc(Cl)c2nonc12	n	n	-98.1	n	n	n
Cc1nnsc1C(=O)Nc1ccc(S(=O)(=O)N2CCCCC2)cc1	n	n	n	n	n	n
Nc1c(C(=O)C2CC2)sc2nc(-c3cccs3)cc(C(F)(F)F)c12	n	n	n	n	112µM	n
CC(C)C[C@H](NC(=O)C1(c2ccccc2)CCN(C(=O)OC(C)(C)C)CC1)C(=O)N1CCC[C@H]1C(=O)O	u	n	n	n	n	79.4µM
CCN(CC)c1ccc2nc3ccccc3[n+](CC)c2c1	n	n	-140	n	n	n
CCOC(=O)c1ccc(CN(Cc2ccccc2C)S(=O)(=O)c2ccc(C(C)(C)C)cc2)cc1	x	x	x	n	x	x
O=C1c2ccccc2C(=O)N1Cc1ccco1	n	n	n	n	n	n
Cc1c(Cl)cccc1NC(=O)C(=O)NCCc1csc(-c2cccc(F)c2)n1	x	x	x	n	x	x
O=C(O)CN1C(=O)/C(=C\c2cc(Br)ccc2OCc2ccc(Cl)cc2)SC1=S	u	n	n	n	n	50µM
O=c1[nH]nc(Cc2ccc([N+](=O)[O-])cc2)c2ccccc12	n	n	n	n	n	n
COc1ccc(OC)c(NC(=O)c2nc(S(=O)(=O)Cc3ccccc3)ncc2Cl)c1	u	n	-93.2	n	n	n
Cc1ccc2nc3n(c(=O)c2c1)-c1ccccc1C(=O)NC3Cc1ccccc1 (stereo not drawn)	x	x	n	x	x	x
Clc1ccc(-c2cc3ccccc3nc2N2CCOCC2)cc1	n	n	n	n	n	56.2µM
CC(C)(Sc1ccc(CCN(CCCCC2CCCCC2)C(=O)NC2CCCCC2)cc1)C(=O)O	n	n	n	n	n	56.2µM
Cc1cnc(C(=O)OCc2nc3ccsc3c(=O)[nH]2)cn1	u	n	n	n	n	n
O=C1C=CC(=O)c2c(O)c(N3CCN(CCOCCO)CC3)c(Br)c(O)c21	44.7µM	n	x	n	n	n
CN(C)c1ccc(/C=C/C(=O)c2ccc3c(c2)OCO3)cc1	n	63.1µM	n	n	100µM	n
COCC(=O)Nc1ccc(S(=O)(=O)Nc2nccs2)cc1	n	n	n	n	n	n
Cc1cc(C(O)c2ncc(-c3ccc(Oc4ccccc4)cc3)[nH]2)ccc1F (stereo not drawn)	n	n	x	n	n	n
CCc1nnc(NS(=O)(=O)c2ccc(NC(=S)NC(=O)/C=C/c3ccc(C(C)C)cc3)cc2)s1	79µM	n	n	n	n	u
COc1cccc(CNc2ccc(S(=O)(=O)Nc3nccs3)cc2)c1O	n	n	n	n	n	u
CCN(CC)CCNc1ncnc2c1[nH]c1ccc(OC)cc12	x	x	n	x	x	x
CN1c2ccccc2C(C)(C)C12C=Nc1c(cc(N3CCOCC3)c3ccccc13)O2 (stereo not drawn)	89µM	n	n	n	n	n
O=Cc1ccc(-c2cccs2)s1	n	n	x	n	n	n
COc1ccc2[nH]c3c(NCCC4=CCCCC4)ncnc3c2c1	n	n	-73	n	n	n
Cc1ccc(CN2CCc3[nH]c(=S)[nH]c(=O)c3C2)cc1	n	n	n	n	n	n
C=CCN1C(=O)/C(=C/C=C2/N(CC)c3ccc(S(=O)(=O)N(C)C)cc3N2CC)SC1=S	n	100µM	n	n	100µM	n
Cc1cccc(C)c1OCCCn1ccnc1	n	n	-130.0	n	n	n
